Screening data: PubChem BioAssay, several laboratories
Shown are actives, neighbours in structure and some others; about 3.5% of the full set was active somewhere.
GDH-TPI inh – counter-screen for M. tuberculosis FBA inhibitors: GDH-TPI coupled enzymes. GDH-TPI coupled enzyme counterscreen, NADH absorbance. inhibition, % at 4.8 µM. 360,000 tested, 1.2% active; in the data active = inhibition above about 30%;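 also: 0% = DMSO wells and 100% = wells lacking the enzyme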
Rv3671c inh – inhibits the M. tuberculosis serine protease Rv3671c | inhibition, % at 5.96 µM | 320,000 tested, 0.048% active; in the data active = inhibition above about 38%;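 also: extracellular domain of Rv3671c used as enzyme; 0% = enzyme with DMSO and 100% = no enzyme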
Target sequence (P9WHR9 whole entry, looked up, the tested form may be a part): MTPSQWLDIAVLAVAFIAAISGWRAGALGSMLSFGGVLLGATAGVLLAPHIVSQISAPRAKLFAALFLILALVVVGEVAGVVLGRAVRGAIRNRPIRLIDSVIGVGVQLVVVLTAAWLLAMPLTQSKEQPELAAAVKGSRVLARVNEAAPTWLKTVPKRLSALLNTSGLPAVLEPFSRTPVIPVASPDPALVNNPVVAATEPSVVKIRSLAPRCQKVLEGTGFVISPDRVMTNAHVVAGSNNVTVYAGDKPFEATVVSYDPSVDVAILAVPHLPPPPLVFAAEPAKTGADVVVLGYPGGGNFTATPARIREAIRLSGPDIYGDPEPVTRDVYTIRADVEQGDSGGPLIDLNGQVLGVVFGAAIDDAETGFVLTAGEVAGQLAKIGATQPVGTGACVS
UGM FP inh – blocks M. tuberculosis UGM enzyme. P9WIQ1. purified UGM, fluorescence polarization probe displacement. inhibition, % at 10 µM. 320,000 tested, 0.06% active. AID 504406; in the data active = inhibition above about 10%, passing the limit was not always enough
Mtb FBA inh – inhibitors of M. tuberculosis fructose-bisphosphate aldolase | 360,000 tested, 2.3% active | P9WQA3 | inhibition, % at 1 µM | purified M. tuberculosis FBA, fluorescence read-out; in the data active = inhibition above about 27%;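 also: 0% = vehicle and 100% = reference inhibitor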
Starred values were filed as active, the others as inactive; / = no result given; + = active, no number.

SMILES | GDH-TPI inh | Rv3671c inh | UGM FP inh | Mtb FBA inh
COc1cc(-n2c(N)c(C(=O)NCc3ccco3)c3nc4ccccc4nc32)cc(OC)c1OC | 11.7 | -1.1 | 0.8 | 14.3
CCOC(=O)c1c(-c2ccc(OC)cc2)oc2ccc(OC(=O)N(C)C)cc12 | 14.5 | -6.3 | 3.7 | +
CCOC(=O)N1CCC(NC(=O)CCc2c(C)nc3c(c(C)nn3-c3ccccc3)c2C)CC1 | 14.7 | / | / | 3.6
CC(=O)c1ccc(C(=O)Nc2nnc(-c3ccc(Cl)cc3)o2)cc1 | 18.8 | 3.1 | -1.0 | -1.7
O=C(NCC(=O)N(c1cccnc1)C(C(=O)NC1CCCC1)c1cccs1)c1ccco1 (centres undefined) | -1.9 | 3.8 | -1.3 | 6.0
CN1c2ccccc2-c2nc3ccccc3n2C1c1ccccn1 (centres undefined) | 8.9 | 0.5 | -0.8 | 46.9*
COC(=O)c1ccc(S(=O)(=O)c2ccc(Cl)cc2)c(N)c1 | 2.9 | -9.4 | -0.1 | 114.7*
CC(OC(=O)/C(C#N)=C/c1ccco1)C(=O)N(C)c1ccccc1 (centres undefined) | 32.3* | -6.8 | -0.3 | -5.0
C/C(=N\Nc1nc2ccccc2[nH]1)c1cc2ccccc2o1 | 32.6* | 11.1 | 1.3 | 4.0
Cc1cc(C(=O)N/N=C/c2ccc3c(c2)OCO3)c2ccccc2n1 | 40.5* | -2.9 | 2.5 | -1.7
COc1ccc(C2Nc3ccccc3NC3=C2C(=O)CC(C)(C)C3)cc1 (centres undefined) | 10.7 | 3.2 | 1.5 | 2.0
O=S(=O)(Nc1ccc(-c2nc3cccnc3s2)cc1)c1ccc(Cl)s1 | 37.2* | -14.7 | -0.8 | +
O=C(CN1CCCCC1)Nc1nnc(-c2ccc([N+](=O)[O-])cc2)s1 | 41.0* | 2.2 | 0.7 | 0.7
Cn1c(-c2ccc[nH]c2=O)nc2cc(Cl)ccc21 | 2.5 | -0.1 | -1.1 | 137.3*
O=C1CC(c2ccccc2)CC2=C1C1(CCCC1)N=C(Nc1nc3ccccc3o1)N2 (centres undefined) | 6.2 | / | / | -0.2
Cc1ccc2nc3c(cc(S(=O)(=O)c4ccccc4)c(=N)n3C3CCCC3)c(=O)n2c1 | 10.0 | / | / | 0.1
CCCc1cc(=O)oc2cc(OCC(=O)NCc3ccccn3)ccc12 | 2.6 | -3.9 | -1.9 | 25.2
CCC1(C)Cc2ccccc2-c2nc(NCCCO)n(-c3ccccc3)c(=O)c21 (centres undefined) | 12.4 | 2.0 | -0.6 | +
CC(=O)NS(=O)(=O)c1ccc(NC(=O)c2cc(-c3ccc(C)cc3)nc3ccccc23)cc1 | 10.7 | -10.9 | 3.4 | -2.1
CC(C)c1ccc(/C=C/C2=NNC(=O)CC2)cc1 | 9.2 | -0.1 | 0.3 | 0.3
CCN1C(=O)N(CC)c2cccc3cccc1c23 | 14.5 | 5.3 | 0.8 | 2.1
O=c1[nH]c(=S)n(Cc2ccco2)c(O)c1C=NCc1cccs1 | 34.0* | -30.2 | 4.4 | 3.9
Fc1ccc(-n2nnnc2-c2cnc(-c3cccs3)nc2C(F)(F)F)cc1 | 28.5 | -6.8 | 3.8 | 3.7
Cc1ccc2nc3c(cc(C(=O)NCCc4ccccc4)c(=N)n3CCCN3CCOCC3)c(=O)n2c1 | 0.8 | -4.6 | 3.1 | 122.3*
O=C1C[C@@H](c2ccc(O[C@@H]3O[C@H](CO)[C@@H](O)[C@H](O)[C@H]3O)cc2)Oc2cc(O)ccc21 | 34.5* | 3.7 | -1.6 | 0.5
SMILES | GDH-TPI inh | Rv3671c inh | UGM FP inh | Mtb FBA inh
CC(/C=N/NC(=O)Cc1cccs1)=C\c1ccco1 | 33.7* | 7.6 | -1.3 | -2.5
O=C(NCc1ccco1)c1cnc2sccn2c1=O | 32.9* | 4.3 | 1.7 | 0.9
CC(C)[C@@]1(c2ccc(Cl)cc2)ON(c2ccccc2C(F)(F)F)C1=O | / | 1.1 | 1.7 | /
COc1ccc(C(=O)N/N=C\c2ccc(OC)c(COc3ccccc3Br)c2)c(OC)c1 | 35.4* | -98.9 | -1.4 | 7.7
O=C(Nc1nc2nccc(-c3ccccc3)n2n1)c1ccccc1 | 8.4 | 4.1 | -3.3 | 4.5
Cc1cccc(-n2c(O)c(C=NC3CCS(=O)(=O)C3)c3ccccc3c2=O)c1C (centres undefined) | 31.0* | -1.4 | 1.1 | 1.6
C[C@H]1[C@H](c2ccccc2)C[C@@H](C(=O)O)C1(C)C | -13.2 | -6.0 | -1.3 | -0.8
O=c1ccc(-c2ccccc2)nn1Cc1ccc(F)cc1Cl | 5.9 | -3.2 | 1.3 | 1.5
CCOc1cc(C2C3=C(CC(C)(C)CC3=O)N(CCOC)C3=C2C(=O)CC(C)(C)C3)ccc1O | 4.3 | 1.3 | -0.4 | 1.0
Cc1ccnc2nc(NC(=O)c3ccco3)nn12 | 0.0 | 2.9 | 0.9 | -4.9
CC(C)CCNc1nc(N)c([N+](=O)[O-])c(NCCO)n1 | 49.7* | -0.8 | -0.9 | 3.2
Cc1ccc2c(c1)COc1c3ccc(C(=O)N[C@@H](CO)C(C)C)cc3nn1-2 | 20.5 | 3.5 | 0.9 | 32.6*
COc1cccc(NC(=O)C2CCN(c3cnccn3)CC2)c1 | -0.4 | 1.8 | -0.2 | 1.6
COc1ccc(Cn2c(N)c(C#N)c3nc4ccccc4nc32)cc1 | 7.9 | -18.3 | 1.5 | 179.5*
CC(C)c1ccc(NC(=O)C2(C)Cc3c(-c4ccccc4)ccnc3O2)cc1 (centres undefined) | 5.3 | / | / | -3.7
COc1ccc(NS(=O)(=O)c2ccc3c(c2)n(C)c(=O)n3C)cc1 | 3.9 | -2.3 | -1.4 | 1.0
Cc1ccccc1-c1ccc2c(c1)O[C@@H](CN(C)C(=O)Nc1ccc(C(F)(F)F)cc1)[C@H](C)CN([C@@H](C)CO)S2(=O)=O | 1.0 | / | / | -3.1
C=CCn1c(N)nc2ccccc21 | -7.5 | 0.2 | -0.5 | -1.5
COc1ccc(NC(=O)C2CCN(S(=O)(=O)c3ccc(Cl)c(C(F)(F)F)c3)CC2)cn1 | -0.9 | / | / | -1.7
COc1cc([N+](=O)[O-])cc(/C=N/NC(=O)c2ccc(C)nc2)c1O | 37.1* | 13.8 | -0.2 | -12.1
CCOC(=O)c1ccc2nc(NC(=O)c3ccco3)sc2c1 | 36.5* | -20.0 | 0.0 | 21.9
Cc1nn(-c2ccccc2)c(N)c1N=Nc1cccnc1 | 23.2 | 2.9 | -3.7 | -2.4
O=C(c1cc2c(ccc3ccccc32)oc1=O)N1CCCC1 | 15.9 | 0.6 | 0.5 | 166.0*
COc1ccc(CCNC(=O)c2cc3c(=O)n4ccccc4nc3n(Cc3ccco3)c2=N)cc1OC | -3.1 | 1.4 | -2.2 | -1.8
COCCCNC(=O)c1ccc2c(c1)ncn2-c1ccc(C)cc1C | 1.4 | -5.4 | 3.3 | 150.3*
COc1ccc(CCNC(=O)c2cc3c(=O)n4ccccc4nc3n(CCCN3CCOCC3)c2=N)cc1 | 12.6 | -7.0 | -1.7 | 14.0
COc1cc(/C=N/Nc2nc3c(c(=O)n(C)c(=O)n3C)n2Cc2ccccc2)ccc1OC(=O)c1ccco1 | 33.0* | -21.6 | 2.2 | 0.8
COc1ccc(/C=C(/NC(=O)c2ccccc2)C(=O)NCc2ccncc2)cc1 | 15.3 | -6.7 | 1.9 | 1.6
O=C(O)c1ccc(Nc2nc(-c3cccnc3)cs2)cc1O | 43.4* | -5.8 | -3.0 | -2.0
